Calls of active or inactive are those of the source. Unless noted, no rule for the calls is given here.
Key:
[1] = system: Wnt5a (protein binding on small-molecule microarray); assay: small molecules binding Wnt5a protein – biophysical, small-molecule microarray, 635/667 nm fluorescence, primary screen (AID 1142); details: 635 nm fluorescence, higher = more signal;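 also: fluorescence read at 667 nm with signal to noise per printed feature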
[2] = ATP-based viability of Huh7 replicon cells – cell-based, CellTiter-Glo luminescence, basal, 48 h, cytotoxicity control for HCV replication inhibitor project, primary screen (AID 1143); details: higher = more signal, called active from +8 up or from −8 down;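 also: Huh7 hepatoma cells carrying a hepatitis C replication reporter with no stimulus; test concentration not given here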
[3] = Pseudomonas biofilm growth suppression – PAO1 strain, BacTiter-Glo luminescence, LB-PBS, primary screen (AID 1144); details: P. aeruginosa PAO1 biofilm, 12 h, higher = more signal
[4] = basal CRE-LacZ reporter activity in PC12 – cell-based, unstimulated, primary screen (AID 1145); details: no forskolin, luminescence, 4.5 h, higher = more signal, called active from +8 up or from −8 down
[5] = forskolin-driven CRE-LacZ activity in PC12 – cell-based, CRE-LacZ reporter, forskolin-stimulated, primary screen (AID 1146); details: luminescence, 4.5 h, higher = more signal, called active from +8 up or from −8 down;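 also: PC12 cells with 6xCRE LacZ reporter stimulated by forskolin 10 µM; beta-galactosidase reporter signal reflecting CREB driven transcription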
[6] = target: Streptavidin (Streptomyces avidinii) (UniProt P22629); assay: compounds binding control protein streptavidin – biophysical, small-molecule microarray, 635/667 nm fluorescence, artefact control for SMM compound annotation, primary screen (AID 1147); details: higher = more signal;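 also: signal reflects streptavidin binding to arrayed compounds as a control protein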
[7] = probe aInhba binding on compound microarray – biochemical, small-molecule microarray, 635/667 nm fluorescence, primary screen (AID 1148); details: higher = more signal;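 also: score merges 667nm spot fluorescence with signal-to-noise for antibody binding to printed compounds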
Torsin-1A (Homo sapiens) [8] = target: Torsin-1A (Homo sapiens) (UniProt O14656); assay: TOR1A wild-type binding on microarray – cell lysate, small-molecule microarray, lysate, 635/667 nm, primary screen (AID 1149); details: COS7 hTOR1A-WT lysate, 635 nm fluorescence, higher = more signal
Torsin-1A (Homo sapiens) [9] = target: Torsin-1A (Homo sapiens) (UniProt O14656); assay: torsin A mutant lysate binding on microarrays – cell lysate, small-molecule microarray, COS7 lysate, 635/667 nm fluorescence, primary screen (AID 1150); details: COS7 hTOR1A mutant lysate, 635 nm fluorescence, higher = more signal;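 also: score pools 667 nm emission and signal to noise measuring lysate protein binding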
[10] = system: Sonic hedgehog protein (Shh); assay: Sonic hedgehog microarray binding compounds – biochemical, small-molecule microarray, 635/667 nm fluorescence, primary screen (AID 1151); details: 635 nm fluorescence, higher = more signal;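 also: Shh protein binding to compounds spotted on small-molecule microarray slides; score combines spot fluorescence intensity with signal-to-noise across triplicate slides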
[11] = optical density shifts of acrAB sulA E. coli – strain DRC41, OD650, 48 h, E. coli filamentation inducer project, primary screen (AID 1152); details: higher = more signal, called active from +8 up or from −8 down;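 also: E. coli MC1000 strain DRC41 lacking acrAB efflux pump and sulA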
[12] = probe aLefty1 binding on compound microarray – biochemical, small-molecule microarray, 635/667 nm fluorescence, primary screen (AID 1153); details: higher = more signal;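 also: score merges spot fluorescence with signal-to-noise ratio from the scanned slide images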
[13] = plasmodial surface anion channel blockers, osmotic lysis – cell-based, P. falciparum Indochina, OD700, 1 h, primary screen (AID 1154); details: P. falciparum Indochina infected RBC osmotic lysis, higher = more signal, called active from +8 up or from −8 down
[14] = plasmodial surface anion channel blockers, osmotic lysis – cell-based, P. falciparum Indochina, OD700, 2 h, primary screen (AID 1155);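 also: lysis reports solute entry through the parasite surface anion channel PSAC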; details: P. falciparum Indochina infected erythrocytes, higher = more signal, called active from +8 up or from −8 down
[15] = changes in parasitized red cell lysis, either direction – P. falciparum Indochina, OD700, 3 h, PSAC antagonist project, primary screen (AID 1156); details: P. falciparum-infected erythrocytes, osmotic lysis, higher = more signal, called active from +8 up or from −8 down
[16] = plasmodial surface anion channel blockers, osmotic lysis – cell-based, P. falciparum Indochina, OD700, 18 h, primary screen (AID 1157); details: P. falciparum Indochina infected erythrocytes, osmotic lysis OD700, 18 h; higher = more signal, called active from +8 up or from −8 down
[17] = S6 kinase pathway phospho-S6 level changes – cell-based, A549, cytoblot, luminescence, serum-stimulated, primary screen (AID 1158); details: 5 h, higher = more signal;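 also: serum-stimulated A549 lung adenocarcinoma cells; signal is phosphorylated S6 detected by cytoblot immunostaining with HRP secondary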
[18] = target: NADPH oxidase 2 (Homo sapiens) (UniProt P04839); assay: compounds shifting NOX2 Amplex Red fluorescence – cell-based, HEK293-NOX2, PMA-stimulated, NOX inhibitor project, primary screen (AID 1159); details: 45 min, higher = more signal, called active from +8 up or from −8 down; also: test concentration not given here
[19] = target: NADPH oxidase 4 (Homo sapiens) (UniProt Q9NPH5); assay: compounds shifting NOX4 Amplex Red fluorescence – cell-based, HEK293-NOX4, tetracycline-induced, NOX inhibitor project, primary screen (AID 1160); details: HEK293-NOX4, Amplex Red H2O2 fluorescence, 45 min; higher = more signal, called active from +8 up or from −8 down
[20] = target: NADPH oxidase 5 (Homo sapiens) (UniProt Q96PH1); assay: compounds shifting NOX5 Amplex Red fluorescence – cell-based, HEK293-NOX5, NOX inhibitor project, primary screen (AID 1161); details: HEK293-NOX5, ionomycin, 45 min, higher = more signal
Sequence of NADPH oxidase 5 (Homo sapiens) (Q96PH1 whole entry, looked up): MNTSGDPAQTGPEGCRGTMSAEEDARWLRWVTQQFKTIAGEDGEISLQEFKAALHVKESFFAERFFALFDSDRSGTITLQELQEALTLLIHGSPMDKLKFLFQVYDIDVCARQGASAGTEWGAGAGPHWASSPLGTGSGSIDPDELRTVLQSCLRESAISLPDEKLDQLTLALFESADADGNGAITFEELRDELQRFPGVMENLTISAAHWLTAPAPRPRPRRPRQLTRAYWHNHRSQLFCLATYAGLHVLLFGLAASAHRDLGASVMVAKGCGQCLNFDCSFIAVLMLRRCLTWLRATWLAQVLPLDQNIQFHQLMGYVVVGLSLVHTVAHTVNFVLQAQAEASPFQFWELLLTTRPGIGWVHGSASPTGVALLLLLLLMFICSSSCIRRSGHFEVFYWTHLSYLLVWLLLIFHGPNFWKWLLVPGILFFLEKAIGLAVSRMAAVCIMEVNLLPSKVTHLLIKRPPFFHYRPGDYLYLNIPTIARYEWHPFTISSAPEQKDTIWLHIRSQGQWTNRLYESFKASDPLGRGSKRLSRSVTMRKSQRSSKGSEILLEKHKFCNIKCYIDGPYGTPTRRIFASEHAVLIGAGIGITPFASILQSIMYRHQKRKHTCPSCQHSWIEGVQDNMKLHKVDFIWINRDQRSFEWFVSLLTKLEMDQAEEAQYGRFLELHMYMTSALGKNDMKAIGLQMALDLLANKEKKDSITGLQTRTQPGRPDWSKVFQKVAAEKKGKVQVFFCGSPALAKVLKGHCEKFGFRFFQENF

Sequence of NADPH oxidase 4 (Homo sapiens) (Q9NPH5 whole entry, looked up): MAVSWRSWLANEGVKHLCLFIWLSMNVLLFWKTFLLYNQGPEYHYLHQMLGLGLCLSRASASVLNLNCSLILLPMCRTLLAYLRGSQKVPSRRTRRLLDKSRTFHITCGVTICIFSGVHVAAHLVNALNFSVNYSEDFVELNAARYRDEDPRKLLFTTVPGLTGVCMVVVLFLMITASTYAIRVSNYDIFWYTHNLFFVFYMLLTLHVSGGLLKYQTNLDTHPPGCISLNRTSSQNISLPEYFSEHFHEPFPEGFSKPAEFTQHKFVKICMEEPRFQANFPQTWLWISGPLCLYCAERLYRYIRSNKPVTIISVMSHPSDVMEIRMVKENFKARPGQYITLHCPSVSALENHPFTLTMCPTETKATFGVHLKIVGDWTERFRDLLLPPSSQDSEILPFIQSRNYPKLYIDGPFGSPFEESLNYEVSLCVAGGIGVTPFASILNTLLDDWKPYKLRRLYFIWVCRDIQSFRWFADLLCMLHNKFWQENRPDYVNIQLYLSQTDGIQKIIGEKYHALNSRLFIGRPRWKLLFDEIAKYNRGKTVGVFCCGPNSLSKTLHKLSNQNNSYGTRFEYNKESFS
Sequence of NADPH oxidase 2 (Homo sapiens) (P04839 whole entry, looked up): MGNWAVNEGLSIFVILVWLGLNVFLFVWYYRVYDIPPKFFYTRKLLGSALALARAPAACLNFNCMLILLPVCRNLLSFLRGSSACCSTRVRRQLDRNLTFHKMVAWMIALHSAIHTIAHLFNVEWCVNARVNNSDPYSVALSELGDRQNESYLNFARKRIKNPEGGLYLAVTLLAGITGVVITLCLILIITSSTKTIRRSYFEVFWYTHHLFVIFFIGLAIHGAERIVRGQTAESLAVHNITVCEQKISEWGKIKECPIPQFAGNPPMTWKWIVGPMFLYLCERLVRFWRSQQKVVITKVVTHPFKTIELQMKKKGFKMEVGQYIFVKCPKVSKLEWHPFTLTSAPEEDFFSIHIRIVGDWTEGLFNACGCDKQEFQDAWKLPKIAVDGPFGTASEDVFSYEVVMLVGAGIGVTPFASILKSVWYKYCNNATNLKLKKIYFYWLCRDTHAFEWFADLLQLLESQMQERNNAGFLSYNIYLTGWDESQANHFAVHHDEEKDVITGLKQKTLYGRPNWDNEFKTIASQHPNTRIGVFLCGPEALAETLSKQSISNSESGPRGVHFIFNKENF
Sequence of Torsin-1A (Homo sapiens) (O14656 whole entry, looked up): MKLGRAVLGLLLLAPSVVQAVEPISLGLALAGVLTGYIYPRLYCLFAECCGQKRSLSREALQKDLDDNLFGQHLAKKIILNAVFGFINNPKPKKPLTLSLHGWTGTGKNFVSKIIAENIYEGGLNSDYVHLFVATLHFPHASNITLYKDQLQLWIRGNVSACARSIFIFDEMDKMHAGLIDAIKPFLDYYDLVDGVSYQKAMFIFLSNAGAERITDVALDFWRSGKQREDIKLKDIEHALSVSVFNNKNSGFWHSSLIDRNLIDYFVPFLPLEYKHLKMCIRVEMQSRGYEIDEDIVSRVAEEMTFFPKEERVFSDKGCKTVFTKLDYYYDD
Sequence of Streptavidin (Streptomyces avidinii) (P22629 whole entry, looked up): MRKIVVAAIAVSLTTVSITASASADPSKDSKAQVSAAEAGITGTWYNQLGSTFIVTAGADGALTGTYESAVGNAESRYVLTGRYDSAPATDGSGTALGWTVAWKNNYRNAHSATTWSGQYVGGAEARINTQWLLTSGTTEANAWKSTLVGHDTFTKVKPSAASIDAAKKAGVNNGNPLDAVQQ

| Structure (SMILES) | composite z-score [1] | z-score [2] | z-score [3] | z-score [4] | z-score [5] | composite z-score [6] | composite z-score [7] | composite z-score (Torsin-1A (Homo sapiens) [8]) | composite z-score (Torsin-1A (Homo sapiens) [9]) | composite z-score [10] | z-score [11] | composite z-score [12] | z-score [13] | z-score [14] | z-score [15] | z-score [16] | z-score [17] | z-score [18] | z-score [19] | z-score [20] |
| --- | --- | --- | --- | --- | --- | --- | --- | --- | --- | --- | --- | --- | --- | --- | --- | --- | --- | --- | --- | --- |
| Cc1ccc(S[C@]2(C(=O)NCCCN(C)C)CC(=O)N(Cc3ccccc3C(F)(F)F)[C@@H]2c2ccc(CO)cc2I)cc1 | -0.379 | -1.13 (inactive) | 0.323 (inactive) | -0.464 (inactive) | 1.66 (inactive) | -0.493 | 0.189 | 0.22 | -0.144 | -0.117 | -0.527 (inactive) | -0.629 | 3.14 (inactive) | 0.684 (inactive) | 0.32 (inactive) | 0.377 (inactive) | -0.579 | -0.632 (inactive) | -1.08 (inactive) | 1.96 |
| COC(=O)c1cccc([C@H]2OC(=CC(=O)OC(C)C)C[C@@H](c3cccc(C(=O)OC)c3)O2)c1 | 1.19 | -2.17 (inactive) | 0.111 (inactive) | 1.26 (inactive) | 1.05 (inactive) | 1.21 | 0.0649 | 1.64 | 1.53 | 1 | -0.576 (inactive) | 0.635 | 18.5 (active) | 3.17 (inactive) | 0.487 (inactive) | 0.683 (inactive) | 0.0055 | -0.679 (inactive) | -1.6 (inactive) | -2.04 |
| COC(=O)C(CC#Cc1ccc2c(c1)[C@]1(C(=O)N2)[C@H](C(=O)N2CCc3cc(OC)c(OC)cc3C2)[C@H]2C(=O)O[C@H](c3ccccc3)[C@H](c3ccccc3)N2[C@@H]1c1ccccc1OCCO)C(=O)OC | 0.345 | -2.91 (inactive) | -0.375 (inactive) | -0.168 (inactive) | 0.214 (inactive) | 1 | 0.0561 | 0.885 | 1.15 | 1.99 | 0.113 (inactive) | 0.0429 | 2.85 (inactive) | 1.76 (inactive) | 0.848 (inactive) | 1.08 (inactive) | -0.416 | 2.02 (inactive) | 0.405 (inactive) | 1.9 |
| CCOC(=O)C[C@H]1[C@H](OC(=O)Cc2ccc3c(c2)OCO3)[C@@H](NC(=O)Cc2ccc(OC)cc2)c2cc(OCCCO)ccc2N1C(=O)Cc1ccc(OC)cc1 | -0.31 | -0.972 (inactive) | -0.805 (inactive) | 1.52 (inactive) | -0.0811 (inactive) | 0.699 | -0.154 | 0.142 | 0.209 | 0.106 | 1.91 (inactive) | -0.15 | 10.7 (active) | 0.647 (inactive) | -1.02 (inactive) | -0.395 (inactive) | 1.68 | -0.988 (inactive) | 0.754 (inactive) | 0.404 |
| C=CCOC(=O)[C@H]1[C@@H]2C(=O)O[C@@H](c3ccccc3)[C@@H](c3ccccc3)N2[C@@H](c2ccc(OCCOC(=O)[C@@H]3C[C@@H]4C(=O)N[C@@H](CCCCNC(C)=O)C(=O)N4[C@@H]3c3cccc(OCCO)c3)cc2)[C@]12C(=O)Nc1ccccc12 | 0.455 | -0.08 (inactive) | -0.295 (inactive) | -0.118 (inactive) | -0.656 (inactive) | -0.35 | -0.0342 | 1.2 | 1.3 | 1.54 | -0.637 (inactive) | 0.082 | 3.6 (inactive) | 1.34 (inactive) | 2.28 (inactive) | 0.621 (inactive) | -0.52 | 1.83 (inactive) | 1.4 (inactive) | 0.618 |
| [N-]=[N+]=Nc1ccccc1C[C@]1(C(=O)N2CCOCC2)N=C(c2ccc(OCCCO)cc2)O[C@H]1c1ccccc1N=[N+]=[N-] | 0.936 | -4.16 (inactive) | -0.781 (inactive) | 0.0686 (inactive) | -2.38 (inactive) | 1.79 | 0.0757 | 1.32 | 0.946 | 1.76 | 1.76 (inactive) | 0.15 | 30.7 (active) | 25.3 (active) | 1.18 (inactive) | 6.73 (inactive) | 2.28 | -2.86 (inactive) | 0.383 (inactive) | -2.57 |
| COCCOC(=O)N1C(=O)[C@@]2(c3cc(C#CCCO)ccc31)[C@H](C(N)=O)[C@H]1C(=O)O[C@H](c3ccccc3)[C@H](c3ccccc3)N1[C@@H]2c1ccccc1OCCO | 0.119 | -3.54 (inactive) | 0.00875 (inactive) | 0.0695 (inactive) | -0.29 (inactive) | 0.612 | 0.017 | 0.69 | 0.791 | 1.13 | -0.3 (inactive) | -0.147 | 12.2 (active) | 2.47 (inactive) | 1.99 (inactive) | 0.68 (inactive) | 1.02 | 1.51 (inactive) | 0.755 (inactive) | 0.594 |
| COc1ccc([Si](C)(C)[C@H]2[C@H](CC(=O)N3Cc4ccccc4C[C@H]3CO)O[C@@]3(C(=O)N(c4ccccc4)c4ccccc43)[C@@H]2C)cc1 | 0.479 | -5.64 (inactive) | 0.449 (inactive) | 3.6 (inactive) | -1.16 (inactive) | 0.968 | 0.0342 | 1.57 | 0.862 | 2.04 | 0.968 (inactive) | 0.701 | 11.9 (active) | 2.16 (inactive) | 1.24 (inactive) | 1.09 (inactive) | 1.35 | -1.56 (inactive) | -0.499 (inactive) | -2.51 |

From PubChem BioAssay
